Results from PubChem BioAssay (NCI).
About 83,000 compounds went through this panel and 20% of them were active in at least one assay; those are over-represented in the sample as a whole.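 Results are percent growth after 48 hours of single-concentration exposure. 100 means growth as in untreated cells, lower positive values show inhibition; negative values down to -100 show cell death.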 A number with no mark means an inactive call. Activity calls are given as the source filed them. Rule for the calls: active = growth percent below 10; inactive = the rest.

Columns and labels:
Assay in all cases: NCI-60 one-dose screen, 48 h (100 = growth as untreated, 0 = no growth, -100 = all killed)
Settings in all cases: 10 µM unless noted
[1] = test system: HCT-15 colon
[2] = test system: HT29 colon
[3] = test system: SNB-19 CNS
[4] = test system: PC-3 prostate
[5] = test system: SK-MEL-5 melanoma
[6] = test system: UACC-62 melanoma
[7] = test system: SK-MEL-28 melanoma
[8] = test system: U251 CNS
[9] = test system: LOX IMVI melanoma

SMILES | growth [1] | growth [2] | growth [3] [%] | growth [4] | growth [5] | growth [6] | growth [7] | growth [8] | growth [9]
Cc1ccc(Nc2ncnc3c2c(C)nn3-c2ccc([N+](=O)[O-])cc2)cc1 | 82.5% | 80.3% | 88.8 | 78.4% | 92.9% | 92.2% | 97.5% | – | –
CCN(CC)CCCC(C)NCC(=O)NC(c1ccc2c(c1)OCO2)c1cc(Cl)c2cccnc2c1O (stereo not given) | 20.6% | 23.6% | 38.1 | 20.1% | -77.4% (active) | -17.6% (active) | 46.5% | 30.2% | -30.1% (active)
Cc1cc(Cl)cc(NS(=O)(=O)c2ccc(-c3cnc(C4CC4)o3)cc2)c1 | 21.8% | 10.7% | 36 | 17.4% | 32.5% | 31.5% | 55.4% | 23.9% | –
O=C(Nc1cc(Cl)cc(Cl)c1)Nc1nc2ccc([N+](=O)[O-])cc2s1 | 2.76% (active) | 5.08% (active) | 21.3 | 7.99% (active) | -76.5% (active) | -34.1% (active) | -2.55% (active) | 6.61% (active) | –
COc1cc(/C=N/n2cnc3oc(-c4ccccc4)cc3c2=N)cc(CN2CCOCC2)c1O | 27.9% | 60.3% | 101 | 64.6% | 62.3% | 62.5% | 78.3% | 53.7% | 8.3% (active)
Oc1ccc(-c2nnc(SCc3ccc(O)c4ncccc34)n2-c2ccccc2)cc1 | 20.3% | 24.9% | 14.7 | 32.3% | -44.6% (active) | -4.05% (active) | 17% | 9.39% (active) | 5.09% (active)
O=[N+]([O-])c1ccc(-c2nnc(SCc3ccc(O)c4ncccc34)n2-c2ccccc2)cc1 | 19.2% | 65.8% | 14.4 | 21% | 1.12% (active) | 27.7% | 43.4% | 14% | -19.9% (active)
CC(C)N=C(N/C(N)=N/c1nc2ccccc2s1)NC(C)C | 62.5% | 31.7% | 48.2 | 64% | 62.5% | 61.4% | 74.6% | – | 1.73% (active)
Oc1ccc(CSc2nnc(-c3ccncc3)o2)c2cccnc12 | 23% | 20.7% | 17.6 | 12.7% | -51.3% (active) | 18.2% | 39.7% | 15.8% | 21.4%
COc1cc2cc(Oc3ccc(NC(=O)Nc4cccc(C(F)(F)F)c4)cc3)c(C)nc2cc1OCCN(C)C | 25% | 60.1% | 99 | 85.9% | 81.2% | 100% | 91.6% | 84.8% | -74.9% (active)
